# Laboratory results: PubChem BioAssay AID485364 (National Center for Advancing Translational Sciences (NCATS), 2010)
# The campaign covered roughly 360,000 compounds. About 11,000 (3.1%) were called active. Inconclusive results (about 4%) are left out. What follows is part of a selection rich in actives, with near analogues and random picks from the rest. Unmarked numbers belong to inactive results. The call rests on the fitted dose curve; in most records, active means well fitted inhibition curve with a large enough effect; inconclusive means small, poorly fitted or top-dose-only effect; inactive means no such curve, though single readings can be large or run the other way.
# Molecular target: Schistosoma mansoni thioredoxin glutathione reductase (TGR) (UniProt Q962Y6)
# Assay: qHTS Assay for the Inhibitors of Schistosoma Mansoni Peroxiredoxins; further: nearly all actives have a fitted effect of over 60% in size
# Conditions: purified TGR, DTNB reduction, TNB absorbance 405 nm; series mostly up to 114 µM; activity change, negative = inhibition: at the top concentration
# In short: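 TGR 20 nM + NADPH 100 uM (dispensed conc.), cpd preinc 15 min RT; start with NADPH (500 uM addition) then DTNB (15 mM addition). Kinetic TNB absorbance, 405 nm filter. Four-parameter Hill fit across titration.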
# On the % scale 0 is the no-effect control and ±100 the full control effect; potency means the concentration at half of the fitted maximal effect.
Compound,"activity change, negative = inhibition [%]",Potency
CCC(C)(C)n1nnnc1C(c1ccc(OC)c(OC)c1)N1CCN(C(=O)c2ccco2)CC1 (centres undefined),-29.5,
CCOC(=O)c1ccc(NC2=CC(c3ccc(OCC)cc3)N(c3ccc(C(=O)OCC)cc3)C2=O)cc1 (centres undefined),-0.96,
Cc1ccc(CNC(=O)Cn2cnc(S(=O)(=O)N3CCCCC3)c2)o1,-23.2,
Clc1ccc(CSc2nnc3c(n2)[nH]c2ccccc23)cc1,10.3,
COc1ccc(CCNC(=O)C(=O)NCC(c2ccco2)S(=O)(=O)c2cccs2)cc1OC (centres undefined),,3.55 µM (active)
Cc1cccc(NC(=O)N2CCN(C)c3ncccc32)c1C,-9.19,
COc1ccc(C2CC(c3cccs3)=NN2C(=O)CSc2nncs2)cc1OC (centres undefined),-11.3,
CCOc1ccc(N2C(=O)CN(c3cccc4ccccc34)C2=S)cc1,-0.257,
Cc1ccc(NNC(=O)C2CCC2)cc1C,,56.2 µM (active)
CC(C)c1ccc(NC(=O)C2CCN(c3nc(-c4ccc(C(C)C)cc4)no3)CC2)cc1,45,
Cc1cc(N=Nc2ccc3ccccc3c2)ccc1O,9.38,
CN(C)CC1Oc2ccccc2OC1(O)c1ccccc1 (centres undefined),,0.355 µM (active)
CCOC(=O)c1ccc(NC(=O)Cn2c(=O)n(-c3ccc(C)cc3)c(=O)c3c2cnn3C)cc1,1.17,
CCOc1cc(C2C(C(=O)OC)=C(C)NC3=C2C(=O)c2ccccc23)ccc1O (centres undefined),4.85,
COc1cc(OC)c(OC)cc1/C=C/c1nc2cc3ccccc3cc2c(=O)n1-c1ccc(F)c(Cl)c1,2.39,
O=[N+]([O-])c1ccc(N=Cc2c(O)ccc3ccccc23)cc1,,22.4 µM (active)
CCN(CC)CCNC(=O)Cn1ncc2c3ccccc3n(Cc3ccccc3C)c2c1=O,2.19,
Cc1ccccc1NC(=O)CN1C(=O)C(C)(C)c2ccccc21,5.62,
Cc1cccc(NC(=O)c2ccc(COc3ccccc3[N+](=O)[O-])o2)n1,-4.93,
COc1ccc(C)cc1N(C)C(=O)c1c(C)oc2ncnc(N3CCOCC3)c12,0.0621,
CC1CN(C(=O)N2CCC(C(=O)NCc3ccco3)CC2)c2cc(Cl)ccc2O1 (centres undefined),2.23,
CC(=O)N1CCCc2cc(S(=O)(=O)N3CCC(C(=O)NCc4ccc(F)cc4)CC3)ccc21,1.32,
Cc1ccc(C2=NN(C(=O)COc3ncnc4ccccc34)C(c3ccco3)C2)cc1 (centres undefined),-12.3,
Cc1ccc(CN2COc3cc(C)c4c(oc(=O)c5ccccc54)c3C2)cc1,-6.11,
CSc1nc2ccc(C)cc2c(=O)n1-c1cccnc1,23.6,

Compound,"activity change, negative = inhibition [%]",Potency
Cc1ccc(NC(=O)c2cc(-c3ccc(C)o3)nc3ccccc23)nc1,,11.2 µM (active)
COc1ccc(CN2C(=O)C(C)S/C2=N/N=C/c2ccco2)cc1 (centres undefined),0,
O=S(=O)(c1ccc(Br)cc1)c1nc(-c2ccccc2)oc1N1CCOCC1,-40.2,
Cc1nnc(NC(=O)C(c2ccccc2)c2ccccc2)s1,-4.87,
CCC(=O)Nc1cccc(-c2nc3cc(C)ccc3o2)c1,11,
CCOc1ccccc1C(=O)NCC(c1ccc(N(C)C)cc1)N1CCCC1 (centres undefined),-0.18,
Cc1oc2cc(Br)c(O)c(Br)c2c1C(=O)c1ccccc1,,15.8 µM (active)
COc1ccc(Cl)cc1NC(=O)CCn1c(=O)c2cccn2c2ccccc21,-1.03,
CCCN1C(=O)C(O)(CC(=O)c2ccc(CC)cc2)c2cc(Br)ccc21 (centres undefined),-0.17,
CCOC(=O)c1[nH]c(C)c(CCC(=O)N2CCN(c3ccccc3)CC2)c1C,7.18,
O=C(Nc1ccccc1)/C(=C\c1ccco1)NC(=O)c1ccco1,,10 µM (active)
CC1(C)Cc2ccccc2-c2[nH]c(=S)[nH]c(=O)c21,-2.97,
CCOC(=O)c1cc2c(=O)n3ccccc3nc2n(CC2CCCO2)c1=NC(=O)c1ccccc1Br (centres undefined),4.51,
O=C(Nc1ccccc1N1CCOCC1)c1ccncc1,-6.43,
COc1ccc(OCCC(=O)c2ccc(OC)cc2)cc1,,1.78 µM (active)
Cc1cccc(-c2nnc(SCC(=O)N3CCCc4ccccc43)o2)c1,0.677,
COc1ccc(/C=C/c2noc(-c3ccccc3O)n2)cc1OC,8.66,
CCOc1ccccc1NS(=O)(=O)c1c[nH]c(C(=O)OC)c1,0.0214,
CCC(C(=O)Nc1cc(OC)ccc1OC)n1c(=O)c(C(F)(F)F)nc2ccccc21 (centres undefined),9.99,
COCCn1c(SCC(=O)c2cc(C)ccc2C)nc2cc(C(=O)NC3CCCC3)ccc2c1=O,-1.98,
O=C(c1cccc([N+](=O)[O-])c1)N1CCN(C(=O)c2ccco2)CC1,-8,
COc1ccc(CCNCc2c(C(=O)O)c(C)n(Cc3cccc(C)c3)c2C)cc1OC,-2.69,
C1=C(N2CCOCC2)/C(=C/c2nc3ccccc3[nH]2)CC1,,5.62 µM (active)
Cc1ccc(C)c(N2CCN(C(=O)Cc3c(C(=O)O)c(C)cn3C)CC2)c1,-12,
O=C(NCCc1csc(-c2ccc(C(F)(F)F)cc2)n1)C(=O)Nc1ccc(F)c(Cl)c1,5.45,

Compound,"activity change, negative = inhibition [%]",Potency
CC1=Nc2cc(C(=O)NCc3ccc(C)cc3)ccc2Sc2ccc(Cl)cc21,-3.91,
Cc1ccc(-c2nn3c(=O)cc(CN4CCN(C(=O)Nc5cccc(C(F)(F)F)c5)CC4)nc3s2)cc1,8.52,
CC(C)N1C(=O)N(c2ccccc2)C(C)(O)CC1(C)C (centres undefined),0.967,
COC(=O)c1ccc(CSc2nnc(N)s2)o1,0.472,
O=C(CCCCCn1c(=O)[nH]c2ccccc2c1=O)NCCc1c[nH]c2ccccc12,1.93,
Cc1ccc(C)c(CN2C(=O)c3ccccc3S(=O)c3ccc(C(=O)N4CCOCC4)cc32)c1 (centres undefined),-17.2,
COc1cc(-c2nc(S(=O)(=O)c3ccc(Cl)cc3)c(N(C)C)o2)cc(OC)c1OC,,25.1 µM (active)
NS(=O)(=O)c1ccc(CCNC(=O)CCCCCn2c(=O)[nH]c3ccccc3c2=O)cc1,2.15,
CCc1cc(C(N)=O)c(NC(=O)c2ccc(OC)cc2)s1,3.99,
Cc1ccc(Cl)cc1NC(=O)/C(C#N)=C\c1cn(Cc2ccc(F)cc2)c2ccccc12,-1.54,
CCOCCCNC(=S)Nc1ccc2nc(N3CCN(CC)CC3)cc(C)c2c1,,50.1 µM (active)
Cc1coc2c(O)cc3c(c12)OC1(N2CCCCC2)C(=O)NCCCC31 (centres undefined),,17.8 µM (active)
COC(=O)c1ccccc1NC(=O)c1cncc(Br)c1,-12.6,
NC(=O)CSc1nc2c(oc3ccccc32)c(=O)n1Cc1ccccc1,5.1,
CC(=O)Nc1ccc(S(=O)(=O)NC2(C(F)(F)F)C(=O)NC(C)=C2C#N)cc1 (centres undefined),,39.8 µM (active)
Oc1c(CN2CCCC2)cc(COCc2ccccc2)c2cccnc12,,22.4 µM (active)
O=C(CC1C(=O)NCCN1Cc1ccc(-c2ccccc2)cc1)NCC1CCOCC1 (centres undefined),-27.6,
CC(=O)c1ccc(-c2nnc(CCC(=O)N(C)Cc3cnc4ccccn34)o2)s1,-14.4,
O=C1CSC(=S)N1c1ccc(O)cc1,-0.744,
COc1ccc(C2(Nc3cccc(F)c3)C(=O)c3ccccc3C2=O)cc1,9.65,
CCCOc1ccc(CN(CCO)CCO)cc1C(=O)OC,-2.83,
C(=N\Nc1ccc2ccccc2n1)/c1ccc2c(c1)OCO2,0.889,
Cc1ccc2c(=O)c(C(=O)c3ccc(F)cc3)cn(CC(=O)NC3CCCCC3)c2n1,-0.574,
COc1ccc(-n2c(SC)nc(O)cc2=O)cc1,-1.27,
